A number with no mark means an inactive call. Results filed as inconclusive are left out. Activity calls are given as the source filed them. Unless noted, calls follow the shape of the dose curve; as a rule, active = well fitted curve in the direction sought with a large enough effect; inconclusive = small, poorly fitted or top-dose-only effect, or another doubt; inactive = no such curve, though single readings can be large; an effect the other way counts as inactive or inconclusive. Bounds are passed on as bounds.

Test [1] addresses Lysosomal acid glucosylceramidase (Homo sapiens) (UniProt P04062). Briefly: Glucocerebrosidase-p2 (AID 348; in the data active = potency below about 10 µM; also: potency is read from the fitted curve at half-maximal effect). The settings on record: purified GBA, blue fluorogenic substrate, 40 min. The gist of the method: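 Normal human glucocerebrosidase (0.2 nM) with blue fluorogenic substrate (80 uM final) in citrate/phosphate pH 5.9 with 10mM sodium taurocholate, 0.01% tween-20; 40 min RT, NaOH/glycine stop; fluorescence Ex 365/Em 440; AC50 from a titration from 0.6 nM upwards.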

Test [2] can be described thus: AP1 Signaling Pathway (AID 357; active = well fitted curve in either direction with a large enough effect, not every such curve was filed as active;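 also: ME-180 reporter cells stimulated with EGF at its EC50 level; % is scaled to controls: 0 for no effect and ±100 for the full control effect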). The settings on record: ME-180 AP-1-bla reporter, EGF-induced, beta-lactamase ratio, 5 h; at 7.69 µM (top of the series) unless noted. A digest of the protocol: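 In this screen, ME-180 cells in Opti-MEM with 0.5% dialyzed FBS received EC50 EGF and compound titrations for 5 h. AP-1 reporter beta-lactamase was detected via CCF4 ratio, giving AC50 for positive and negative modulators.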

Test [3] addresses Cytochrome P450 1A2 (Homo sapiens) (UniProt P05177). Briefly: p450-cyp1a2 (AID 410; calls by dose curve; also: potency is read from the fitted curve at half-maximal effect). The gist of the method: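 Read-out is luminescence from luciferin produced by CYP1A2 demethylation of Luciferin-ME (100uM, at Km). Detection reagent stopped the 60 min NADPH-dependent reaction; signals were normalized to 57 uM furafylline.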
Test [4] can be described thus: NFAT Signaling Pathway (AID 444; active = well fitted curve in either direction with a large enough effect, not every such curve was filed as active;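 also: carbachol stimulus at about its EC50 of 1 µM final; % is scaled to controls: 0 for no effect and ±100 for the full control effect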). The settings on record: Jurkat NFAT-bla M1, carbachol, beta-lactamase ratio, 5 h; at 7.69 µM (top of the series) unless noted. The gist of the method: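 Jurkat cells carrying an NFAT-driven β-lactamase reporter and co-transfected muscarinic M1 receptor were treated with compound plus carbachol (1 uM final, an EC50 level) for 5 h at 37 °C. CCF4 loading followed for 1 h at RT; 460/530 nm ratio gave %activity.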

Test [5] in a line: Stat Signaling Pathway (AID 446; active = well fitted curve in either direction with a large enough effect, not every such curve was filed as active;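 also: ME-180 cervical cancer cells given 40 pM IL-6 alongside compound; SIE-controlled beta-lactamase reporter measured as 460/530 nm FRET emission ratio; % is scaled to controls: 0 for no effect and ±100 for the full control effect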). A digest of the protocol: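 FRET read-out (405 nm excitation, 460/530 nm emission) of a beta-lactamase reporter under a STAT-inducible element in ME-180 cervical carcinoma cells. Cells with compound receive 40 pM IL-6 for 5 h. Values are normalised to AC90 stimulation and AC90 JAK-inhibitor controls.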
The target in test [6] is Glucocorticoid receptor (Homo sapiens) (UniProt P04150). Briefly: GR-GFP Redistribution (AID 450;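 active = compounds whose dose series gives a full or clear partial fitted curve of increased nuclear translocation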; also: potency is read from the fitted curve at half-maximal effect). The settings on record: U2OS GR-GFP nuclear translocation, laser cytometry, 2 h.
The target is the same in test [7]. Briefly: GR-EFC Redistribution (AID 451; calls by dose curve; also: potency is read from the fitted curve at half-maximal effect). The conditions noted are these: CHO-K1 GR-EFC translocation, beta-gal luminescence, 2 h. The gist of the method: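 CHO-K1 cells stably expressing nuclear-localized β-gal enzyme acceptor and GR fused C-terminally to the enzyme donor fragment; ligand-driven nuclear translocation restores β-gal by complementation. Compounds titrated up to 46 uM final, 2 h at 37 °C; luminescence read.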

Test [8] has as its target Mitogen-activated protein kinase 10 (Mus musculus) (UniProt Q61831). Briefly: JNK3 AlphaScreen Assay (AID 530; active = well fitted curve in either direction with a large enough effect, not every such curve was filed as active;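 also: kinase came from lysate of stimulated human HepG2 cells; signal reports phosphorylation of biotinylated GST-cJun 1-79 at Ser73 with 10 µM ATP; % is scaled to controls: 0 for no effect and ±100 for the full control effect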). The gist of the method: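 Biotinylated GST-cJun(1-79) served as substrate for JNK3 in HepG2 lysates stimulated with IL-1beta and TNF-alpha. ATP was 10 uM final, pH 7.6. Ser73 phosphorylation was quantified by AlphaScreen (680 nm excitation).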
(In general: In Alpha technology, singlet oxygen from a donor bead excites a nearby acceptor bead.)

Test [9] deals with Cytochrome P450 3A4 (Homo sapiens) (UniProt P08684). As to the kind of experiment: qHTS Assay for Inhibitors and Substrates of Cytochrome P450 3A4 (AID 884). Also: potency is read from the fitted curve at half-maximal effect; nearly all actives have a fitted effect of over 50% in size. The gist of the method: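 Luminescent readout of luciferin produced by CYP3A4 (20 nM) dealkylation of Luciferin-PPXE, 25 uM (its KM). NADPH-driven reaction ran 60 min at RT after 10 min compound preincubation; data scaled to 57 uM ketoconazole as 100% inhibition.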
A general note: Quantitative high-throughput screening tests each substance at several concentrations.

Test [10] shares this target. Briefly: qHTS Assay for Activators of Cytochrome P450 3A4 (AID 885). Also: nearly all actives have a fitted effect of over 65% in size. A digest of the protocol:
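Luminescent readout of luciferin formed from 25 uM Luciferin-PPXE (KM level) by 20 nM CYP3A4 in 200 mM KPO4, with 60 min NADPH-driven reaction at room temperature after 10 min compound exposure. Ketoconazole (57 uM) defined 100% inhibition.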

Test [11] deals with Cytochrome P450 2C19 (Homo sapiens) (UniProt P33261). As to the kind of experiment: qHTS Assay for Inhibitors and Substrates of Cytochrome P450 2C19 (AID 899). Also: potency is read from the fitted curve at half-maximal effect; nearly all actives have a fitted effect of over 60% in size. The gist of the method: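 In 50mM KPO4, the reaction held 5nM enzyme and KM-level (10uM) Luciferin-H EGE; it ran 60 min at 37C after NADPH regeneration and a 10 min compound preincubation. Luminescence values were scaled to 57uM ketoconazole as complete inhibition.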

In test [12] the target is Dual specificity protein kinase CLK4 (Homo sapiens) (UniProt Q9HAZ1). As to the kind of experiment: qHTS Assay for Inhibitors of CDC-like Kinase 4 (Kinase-Glo Assay) (AID 1770). Also: nearly all actives have a fitted effect of over 65% in size. Also: potency is read from the fitted curve at half-maximal effect. The gist of the method:
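Substrate mix (RS peptide 100 uM, ATP 1 uM) dispensed, compound pinned in, then Clk4 added to 25 nM final. Incubated 4.5 h at RT; Kinase-Glo reagent added, luminescence read after 5 min.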

Test [13] shares this target. Briefly: qHTS Assay for Inhibitors of CDC-like Kinase 4 (ADP-Glo Assay) (AID 1771). Also: nearly all actives have a fitted effect of over 70% in size. Also: potency is read from the fitted curve at half-maximal effect. A digest of the protocol:
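In this ADP-Glo format, 1 uM ATP and 100 uM RS peptide served as substrates for 25 nM Clk4 in Mg2+/EGTA/DTT/Triton buffer; reactions ran 1 hr at room temperature before luminescent ADP quantification.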

For test [14] the target is unchanged. Briefly: qHTS Assay for Inhibitors of CDC-like Kinase 4 (ADP-FP Assay) (AID 1795). Also: nearly all actives have a fitted effect of over 60% in size. Also: potency is read from the fitted curve at half-maximal effect. A digest of the protocol:
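Clk4 6.25 nM; RS peptide 100 uM; ATP 1 uM; 25 mM Tris pH 7.5, 10 mM MgCl2; 1 h reaction. ADP detected via antibody/orange tracer FP displacement; TG003 positive control.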

The target of test [15] is Ubiquitin carboxyl-terminal hydrolase 1 (Homo sapiens) (UniProt O94782). As to the kind of experiment: Inhibitors of USP1/UAF1: Pilot qHTS (AID 504865).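 Also: rhodamine fluorescence freed from ubiquitin-rhodamine substrate followed over time; top concentration of the series differs between compounds; % is scaled to controls: 0 for no effect and ±100 for the full control effect; nearly all actives have a fitted effect of over 35% in size.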 The gist of the method:
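In 50mM HEPES pH 7.8 containing 0.5mM EDTA, 1mM TCEP, 0.1 mg/ml BSA and 0.01% Tween-20, 1nM USP1/UAF1 is exposed to compound for 15 min, then Ub-Rho (150nM final) is added and fluorescence is read over time.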

The target of test [16] is 3',5'-cyclic-AMP phosphodiesterase 4B (Homo sapiens) (UniProt Q07343). As to the kind of experiment: qHTS Assay for Inhibitors of PDE-IV (AID 607; active = well fitted activation curve with a large enough effect in the main read-out, with a control signal flat, not every such curve was filed as active; also: % of control where 0% means no effect). A digest of the protocol:
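Cell-based read-out of cAMP via a modified cyclic nucleotide-gated channel and membrane potential dye (535/590 nm) in HEK293 cells expressing PDE4 endogenously. Compounds tested up to 22.9 uM final; 100 uM RO 20-1724 reference.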

Test [17] is described as follows: qHTS Assay for Identification of Small Molecule Agonists for Hypoxia Response Element Signaling Pathway (AID 914; active = well fitted activation curve with a large enough effect in the signal ratio, with a control signal flat, not every such curve was filed as active; the % refers to the signal ratio; also: potency is read from the fitted curve at half-maximal effect). The settings on record: ME-180 (cervical carcinoma) HRE-bla reporter, beta-lactamase ratio, CoCl2, 17 h; activation: stronger effect = higher value. A digest of the protocol:
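A beta-lactamase reporter under hypoxia response element control in ME-180 cells served as the system. Compound titrations plus EC50 CoCl2 ran 17 h at 37 degrees Celsius; AC50 values were fitted from %Activity.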

3',5'-cyclic-AMP phosphodiesterase 4B (Homo sapiens), sequence (Q07343 whole entry, looked up): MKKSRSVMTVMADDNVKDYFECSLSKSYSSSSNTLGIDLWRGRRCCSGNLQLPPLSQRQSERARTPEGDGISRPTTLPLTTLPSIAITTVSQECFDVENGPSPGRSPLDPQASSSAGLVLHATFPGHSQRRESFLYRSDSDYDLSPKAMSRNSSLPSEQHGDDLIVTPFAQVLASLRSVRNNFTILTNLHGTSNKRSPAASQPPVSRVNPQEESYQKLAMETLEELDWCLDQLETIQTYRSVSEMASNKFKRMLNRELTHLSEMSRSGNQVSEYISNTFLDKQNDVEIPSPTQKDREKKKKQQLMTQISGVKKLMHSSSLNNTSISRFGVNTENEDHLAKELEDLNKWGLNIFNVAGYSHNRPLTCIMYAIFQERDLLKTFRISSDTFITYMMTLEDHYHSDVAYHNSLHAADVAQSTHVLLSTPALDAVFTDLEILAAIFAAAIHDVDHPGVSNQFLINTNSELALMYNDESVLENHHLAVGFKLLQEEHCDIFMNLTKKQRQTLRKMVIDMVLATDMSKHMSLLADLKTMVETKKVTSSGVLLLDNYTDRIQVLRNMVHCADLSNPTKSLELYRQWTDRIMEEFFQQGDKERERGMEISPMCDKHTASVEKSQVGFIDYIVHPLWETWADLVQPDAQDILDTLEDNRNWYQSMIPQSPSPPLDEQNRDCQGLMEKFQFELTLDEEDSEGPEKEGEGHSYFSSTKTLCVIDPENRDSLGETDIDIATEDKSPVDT
Glucocorticoid receptor (Homo sapiens), sequence (P04150 whole entry, looked up, the tested form may be a part): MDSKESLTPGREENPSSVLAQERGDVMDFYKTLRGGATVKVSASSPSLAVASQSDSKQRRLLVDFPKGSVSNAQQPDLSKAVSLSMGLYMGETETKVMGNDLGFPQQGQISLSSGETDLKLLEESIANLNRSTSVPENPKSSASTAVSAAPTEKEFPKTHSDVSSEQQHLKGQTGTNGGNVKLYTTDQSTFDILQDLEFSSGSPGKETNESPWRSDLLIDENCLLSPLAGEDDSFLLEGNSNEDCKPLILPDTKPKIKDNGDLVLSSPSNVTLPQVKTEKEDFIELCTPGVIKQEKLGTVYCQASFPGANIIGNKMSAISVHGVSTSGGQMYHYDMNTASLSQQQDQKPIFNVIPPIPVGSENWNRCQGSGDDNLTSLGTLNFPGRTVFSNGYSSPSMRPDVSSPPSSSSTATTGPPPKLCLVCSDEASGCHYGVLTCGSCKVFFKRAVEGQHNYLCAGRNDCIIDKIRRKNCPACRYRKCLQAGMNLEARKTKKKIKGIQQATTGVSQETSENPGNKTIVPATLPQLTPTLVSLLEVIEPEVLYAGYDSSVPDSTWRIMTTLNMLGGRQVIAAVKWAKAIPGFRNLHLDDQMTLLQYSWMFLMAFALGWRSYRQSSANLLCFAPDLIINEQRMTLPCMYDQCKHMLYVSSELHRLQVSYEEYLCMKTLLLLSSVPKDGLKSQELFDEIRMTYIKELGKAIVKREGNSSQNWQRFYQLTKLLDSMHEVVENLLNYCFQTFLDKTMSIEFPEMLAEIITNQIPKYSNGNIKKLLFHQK
Dual specificity protein kinase CLK4 (Homo sapiens), sequence (Q9HAZ1 whole entry, looked up): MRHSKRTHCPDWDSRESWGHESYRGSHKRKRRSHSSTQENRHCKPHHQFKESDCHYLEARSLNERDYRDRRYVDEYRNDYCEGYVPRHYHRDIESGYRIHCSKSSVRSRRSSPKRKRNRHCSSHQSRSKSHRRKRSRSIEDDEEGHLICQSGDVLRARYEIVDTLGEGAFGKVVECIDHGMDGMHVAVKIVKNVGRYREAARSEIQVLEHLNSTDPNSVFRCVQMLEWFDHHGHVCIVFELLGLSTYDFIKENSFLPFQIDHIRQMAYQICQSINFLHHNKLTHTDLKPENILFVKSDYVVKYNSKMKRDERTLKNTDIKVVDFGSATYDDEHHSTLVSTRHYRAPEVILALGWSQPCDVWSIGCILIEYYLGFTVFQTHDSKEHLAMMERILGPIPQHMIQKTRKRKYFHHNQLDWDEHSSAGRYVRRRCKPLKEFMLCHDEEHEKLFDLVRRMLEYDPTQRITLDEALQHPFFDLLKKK
Cytochrome P450 1A2 (Homo sapiens), sequence (P05177 whole entry, looked up): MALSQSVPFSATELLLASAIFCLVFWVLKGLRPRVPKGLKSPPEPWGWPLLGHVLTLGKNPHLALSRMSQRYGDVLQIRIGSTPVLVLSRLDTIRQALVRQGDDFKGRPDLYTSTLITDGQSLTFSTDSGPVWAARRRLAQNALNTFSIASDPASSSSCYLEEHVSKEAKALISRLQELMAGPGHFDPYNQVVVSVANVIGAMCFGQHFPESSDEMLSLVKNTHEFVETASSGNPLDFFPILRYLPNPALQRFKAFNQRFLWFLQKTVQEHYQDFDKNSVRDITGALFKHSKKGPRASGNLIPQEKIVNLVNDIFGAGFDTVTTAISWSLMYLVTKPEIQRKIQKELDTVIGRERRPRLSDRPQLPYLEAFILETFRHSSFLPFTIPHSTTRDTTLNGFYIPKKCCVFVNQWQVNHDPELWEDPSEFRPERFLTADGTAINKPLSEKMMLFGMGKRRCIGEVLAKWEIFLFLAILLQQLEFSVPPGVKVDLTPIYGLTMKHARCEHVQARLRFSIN
Cytochrome P450 2C19 (Homo sapiens), sequence (P33261 whole entry, looked up): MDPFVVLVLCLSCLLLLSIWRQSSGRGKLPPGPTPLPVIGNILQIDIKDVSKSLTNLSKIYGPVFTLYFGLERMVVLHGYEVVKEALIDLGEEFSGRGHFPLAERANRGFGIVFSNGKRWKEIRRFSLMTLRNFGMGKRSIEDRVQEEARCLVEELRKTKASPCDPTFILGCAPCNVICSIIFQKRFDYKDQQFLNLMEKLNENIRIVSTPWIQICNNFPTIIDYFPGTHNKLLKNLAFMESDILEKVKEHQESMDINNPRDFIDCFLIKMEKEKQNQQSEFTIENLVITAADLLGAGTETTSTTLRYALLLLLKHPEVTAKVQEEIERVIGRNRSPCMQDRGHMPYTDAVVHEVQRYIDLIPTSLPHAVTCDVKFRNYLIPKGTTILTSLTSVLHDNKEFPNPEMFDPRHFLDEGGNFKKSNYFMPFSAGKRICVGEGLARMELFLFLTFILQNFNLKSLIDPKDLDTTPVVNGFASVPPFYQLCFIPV
Cytochrome P450 3A4 (Homo sapiens), sequence (P08684 whole entry, looked up): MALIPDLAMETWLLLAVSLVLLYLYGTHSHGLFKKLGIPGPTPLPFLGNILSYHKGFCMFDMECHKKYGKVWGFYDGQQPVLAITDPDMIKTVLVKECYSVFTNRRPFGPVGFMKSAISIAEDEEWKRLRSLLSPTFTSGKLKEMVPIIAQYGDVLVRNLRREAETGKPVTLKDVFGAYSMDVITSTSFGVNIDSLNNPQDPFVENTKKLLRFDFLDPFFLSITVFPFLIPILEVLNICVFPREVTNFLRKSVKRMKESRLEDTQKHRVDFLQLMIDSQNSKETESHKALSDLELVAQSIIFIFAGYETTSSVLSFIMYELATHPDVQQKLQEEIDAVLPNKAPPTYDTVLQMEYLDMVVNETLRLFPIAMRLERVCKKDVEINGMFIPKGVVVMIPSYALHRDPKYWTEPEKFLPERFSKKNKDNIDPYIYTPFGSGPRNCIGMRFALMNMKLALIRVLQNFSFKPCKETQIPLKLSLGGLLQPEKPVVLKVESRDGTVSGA
Ubiquitin carboxyl-terminal hydrolase 1 (Homo sapiens), sequence (O94782 whole entry, looked up): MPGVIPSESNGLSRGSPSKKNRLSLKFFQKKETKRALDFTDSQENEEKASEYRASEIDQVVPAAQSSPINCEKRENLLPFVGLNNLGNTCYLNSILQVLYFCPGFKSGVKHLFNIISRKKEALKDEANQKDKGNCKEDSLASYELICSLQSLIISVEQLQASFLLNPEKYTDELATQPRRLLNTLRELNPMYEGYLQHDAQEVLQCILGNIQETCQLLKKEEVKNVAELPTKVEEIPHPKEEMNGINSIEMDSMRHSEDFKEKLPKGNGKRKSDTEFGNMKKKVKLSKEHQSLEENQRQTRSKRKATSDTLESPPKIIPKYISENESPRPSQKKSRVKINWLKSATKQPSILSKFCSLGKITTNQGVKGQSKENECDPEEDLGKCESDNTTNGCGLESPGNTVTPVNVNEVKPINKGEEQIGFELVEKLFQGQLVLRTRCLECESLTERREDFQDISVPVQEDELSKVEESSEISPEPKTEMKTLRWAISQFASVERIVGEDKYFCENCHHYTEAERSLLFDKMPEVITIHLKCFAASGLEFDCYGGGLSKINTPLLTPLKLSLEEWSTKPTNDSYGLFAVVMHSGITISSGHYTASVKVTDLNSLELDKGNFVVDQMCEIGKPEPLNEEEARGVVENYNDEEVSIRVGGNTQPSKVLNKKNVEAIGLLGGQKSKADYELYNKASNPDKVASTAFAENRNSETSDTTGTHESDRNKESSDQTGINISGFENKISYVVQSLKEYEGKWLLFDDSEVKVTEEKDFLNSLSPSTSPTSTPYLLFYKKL
Lysosomal acid glucosylceramidase (Homo sapiens), sequence (P04062 whole entry, looked up): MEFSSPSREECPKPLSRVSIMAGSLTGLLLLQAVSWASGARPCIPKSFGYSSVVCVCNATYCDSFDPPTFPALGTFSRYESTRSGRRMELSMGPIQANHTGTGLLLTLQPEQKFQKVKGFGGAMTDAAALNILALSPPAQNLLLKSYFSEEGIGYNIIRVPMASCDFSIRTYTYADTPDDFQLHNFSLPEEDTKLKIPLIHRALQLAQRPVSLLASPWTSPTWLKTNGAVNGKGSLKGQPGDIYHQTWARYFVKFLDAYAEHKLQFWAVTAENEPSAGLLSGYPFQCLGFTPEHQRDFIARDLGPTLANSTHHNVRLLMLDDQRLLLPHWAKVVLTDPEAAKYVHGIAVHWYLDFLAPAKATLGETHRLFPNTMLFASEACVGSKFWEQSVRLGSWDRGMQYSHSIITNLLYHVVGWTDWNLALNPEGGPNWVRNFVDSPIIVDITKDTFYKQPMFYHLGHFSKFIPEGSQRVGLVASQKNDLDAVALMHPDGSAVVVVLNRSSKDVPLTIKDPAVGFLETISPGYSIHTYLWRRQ

Consider `Clc1ccccc1-c1nc(-n2ccnc2)c2ccccc2n1`, for which the Potency in [1] is > 11.4 µM; in [3] it was 0.158 µM (active); in test [6] it was > 46 µM; in test [7], > 46 µM; in test [9], 0.501 µM (active); in [11], 7.94 µM (active). The Potency in test [12] was 1.26 µM (active); in [13], 2.24 µM (active); in test [14] it was 1 µM (active). The values for the activity change, negative = inhibition in [2] and in test [4] were -5.23% and -17.9%, respectively. Further, the outcome in [5] and in test [10] was inactive. Besides, the Potency result in test [8] and in test [15] was “inactive” each time.

`c1ccc(Nc2nc(-c3cccnc3)nc3ccccc23)cc1`: the Potency was > 11.4 µM in test [1]; > 46 µM in [6]; > 46 µM in test [7]; 2.51 µM (active) in test [12]; 3.55 µM (active) in test [13]; 2 µM (active) in test [14]. In addition, the activity change, negative = inhibition in test [2] is 6.52%; in [4] it was 17%. In addition, the outcome in test [5] and in [10] was inactive. Also, the Potency result in test [8] and in [15] was “inactive” in each case.

`COc1ccc(-c2nc3cnc(N4CCOCC4)nc3n(-c3ccc(OC)cc3)c2=O)cc1`: the Potency in test [1] is > 11.4 µM; in test [6], > 9.22 µM; in test [7], > 46 µM; in [17], 3.16 µM (active). In addition, the activity change, negative = inhibition in test [2] was -5.89%. Besides, the call in [5] was inactive. The Potency result in [16], in [12], in test [13] and in test [14] was “inactive” in each case.

Take `CCNc1ncc2nc(CCc3ccccc3)c(=O)n(Cc3cccc(OC)c3)c2n1`: the Potency in test [1] was > 11.4 µM; in test [6] it was > 9.22 µM; in test [7], > 46 µM; in [11], 6.31 µM (active). In addition, the activity change, negative = inhibition is 16.5% in test [2] and -6.29% in test [4]. The molecule was classed as inactive in [5] and in test [10]. Also, the Potency result in test [12], in test [13], in test [14] and in [15] was “inactive” throughout.

`Cc1cccc(CNc2ncncc2-c2ccccc2CN(C)C)c1`: the activity change, negative = inhibition in test [2] was 1.18%. For the same molecule, the Potency in test [6] and in test [7] was > 46 µM in each case. Besides, the Potency result in [8], in test [16], in [12], in test [13], in [14] and in test [15] was “inactive” throughout.

For `COc1ccccc1CNc1ncncc1-c1ccc2c(c1)OCO2`, the Potency in [1] is > 11.4 µM; in test [3], 0.158 µM (active); in [6] it was > 46 µM; in test [7], > 46 µM; in [9], 0.199 µM (active); in test [12] it was 2.24 µM (active). Besides, the Potency in test [13] was 2 µM (active); in test [14] it was 1 µM (active). The activity change, negative = inhibition in [2] is -21.5%; in test [4] it was -11.1%. Also, the call in test [5] was inactive. Also, the Potency entry in test [8] and in test [15] was “inactive” each time.

For `COc1cccc(Cn2c(=O)cnc3cnc(Nc4cccc(OC)c4)nc32)c1`, the Potency in test [1] is > 11.4 µM; in [6] it was > 9.22 µM; in test [7] it was > 46 µM; in [9] it was 2 µM (active); in [11], 3.98 µM (active); in [12], 2.24 µM (active). Besides, the Potency in test [13] was 2.24 µM (active); in [14], 2 µM (active). Further, the activity change, negative = inhibition in test [4] is 15.4%. In addition, the outcome in [5] and in test [10] was inactive. Further, the Potency result in test [16] and in test [15] was “inactive” throughout.

In the case of `COc1cccc(-c2ccc3ncnc(Nc4ccccc4)c3c2)c1`, the Potency in test [1] is > 11.4 µM; in test [3], 1 µM (active); in test [6], > 46 µM; in test [7] it was > 46 µM; in test [11], 0.501 µM (active); in test [12], 2 µM (active). Moreover, the Potency in test [13] was 2.82 µM (active); in test [14], 0.282 µM (active). For the same molecule, the outcome in [5] and in test [10] was inactive. Moreover, the Potency result in test [8] and in [15] was “inactive” throughout.

Consider `COc1ccccc1CNc1ncncc1-c1ccccc1C(F)(F)F`, for which the Potency was > 11.4 µM in test [1]; 15.8 µM (active) in test [3]; > 46 µM in test [6]; > 46 µM in [7]; 0.0794 µM (active) in test [9]; 1.58 µM (active) in test [11]. Besides, the activity change, negative = inhibition was -7.72% in test [2] and -21.7% in test [4]. In addition, the molecule was called inactive in [5] and in test [10]. The Potency result in test [8], in [16], in [12], in test [13], in test [14] and in [15] was “inactive” each time.

For `COCCn1c(=O)c(CCc2ccccc2)nc2cncnc21`, the Potency in test [1] is > 11.4 µM; in [3] it was 10 µM (active); in test [6], > 9.22 µM; in test [7] it was > 46 µM; in [9] it was 7.94 µM (active). Further, the activity change, negative = inhibition in [2] was -15.8%; in test [4], 9.83%. Further, the Potency entry in test [8], in [16], in [12], in [13], in test [14] and in [15] was “inactive” in each case.

The values above are taken from PubChem BioAssay (NCATS).
